NALP1 inh: inhibitors of NALP1 inflammasome in yeast. S. cerevisiae NALP1/ASC/caspase-1 growth, X-gal OD620, 72 h. inhibition, % at 10 µM. hit rate 0.61% among 280,000. AID 2071; in the data active means inhibition mostly above about 24%, no sharp cut-off; inactive means mostly below about 32%
PolyA inh: blocks polyadenylation in yeast reporter cells. activity score, % at 12 µM. S. cerevisiae SKY197-pL101 polyadenylation reporter, beta-gal luminescence; efflux-impaired pdr1/pdr3 knockout yeast; score 100 = 6 SD above DMSO. hit rate 0.02% among 300,000;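 active means lowest replicate activity score at least 50, where 100 means six control SD above control mean; inconclusive means lowest score under 50 but half or more replicates reach 50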;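 further: yeast exposed to compound for 9 h at 30 °C; higher score means more reporter readthrough which indicates perturbed polyadenylation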
ZTA DNA inh: blocks Epstein-Barr virus ZTA, an EBNA-1 counter-screen. P03206. ZTA-DNA binding, fluorescence polarization. inhibition, % at 11 µM. hit rate 0.15% among 320,000; in the data active means inhibition above about 33%
EBNA-1 inh: blocks EBNA-1 binding to DNA. EBNA-1 DNA binding, fluorescence polarization. inhibition, % at 14.8 µM. hit rate 0.34% among 300,000. AID 1950; in the data active means inhibition above about 28%
NALP3 yeast inh: blocks the NALP3 inflammasome reconstituted in yeast | inhibition, % at 10 µM | hit rate 0.39% among 330,000 | Yeast reconstituted NLRP3/ASC/caspase-1, beta-gal luminescence, 24 h;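 active means inhibition of 50% or more; inactive means inhibition below 50%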
dFosB act: mouse delta FosB homodimer activation; P13346; activation, % at 25 µM; hit rate 0.99% among 340,000; purified delta FosB, TAMRA-CDK5 oligo fluorescence polarization; percent of positive-control signal above neutral wells;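 active means mean activation above about 17%, with every replicate also reaching it, limit read from the data, passing the limit was not always enough; inconclusive means only one of the two conditions met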
Target sequence (P13346 whole entry, looked up): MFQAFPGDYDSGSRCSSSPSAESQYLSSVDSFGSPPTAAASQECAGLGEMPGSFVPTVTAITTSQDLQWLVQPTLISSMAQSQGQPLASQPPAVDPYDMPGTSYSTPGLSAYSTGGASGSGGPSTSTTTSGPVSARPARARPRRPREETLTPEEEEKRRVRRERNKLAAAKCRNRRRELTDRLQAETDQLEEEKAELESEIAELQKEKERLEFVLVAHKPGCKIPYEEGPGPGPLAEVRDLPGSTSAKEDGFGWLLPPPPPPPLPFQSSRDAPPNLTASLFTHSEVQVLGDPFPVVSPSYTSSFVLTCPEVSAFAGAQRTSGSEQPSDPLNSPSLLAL
Of the large screens only hits and unclear results are named; the others gave an inactive call. Compounds with a hit are over-represented: about 2.2% of the library has one in this group of screens.

CCOC(=O)c1cnc2c(N=Nc3cccc(Cl)c3)c(N)nn2c1N	NALP1 inh 83.5 (no result: PolyA inh, ZTA DNA inh, EBNA-1 inh, NALP3 yeast inh, dFosB act)
O=C(NCc1cccc(Cl)c1)C1CCCO1 (centres undefined)	NALP1 inh 32
CC1CCC2(CC1)SCC(=O)N2c1ccccc1 (centres undefined)	none
CC1(C)NC(=O)N(CCSc2ccc(Cl)cc2)C1=O	NALP1 inh 30
COc1ccc(CCNCc2ccc(OCC(=O)N3CCCCC3)c(OC)c2)cc1OC	NALP1 inh 34.3
Cc1ccc(C(C)C)c(OCC(=O)Nc2ccccc2N2CCN(C)CC2)c1	NALP1 inh 27
Clc1ccc2c(N/N=C/c3cccc(Br)c3)ccnc2c1	NALP1 inh 47.2, dFosB act 51.6 (no result: NALP3 yeast inh)
COc1ccc(C(=O)OCC(=O)c2ccc[nH]2)c(OC)c1	none (no result: NALP1 inh, PolyA inh, ZTA DNA inh, EBNA-1 inh)
O=C(NN1C(=O)/C(=C/C=C/c2ccco2)SC1=S)c1ccccc1O	ZTA DNA inh 49, EBNA-1 inh 37
O=C1c2c(O)ccc(O)c2C(=O)c2c(NCCNCCO)ccc(NCCNCCO)c21	ZTA DNA inh active, EBNA-1 inh 110.4 (no result: NALP1 inh, PolyA inh)
O=[N+]([O-])c1ccc(-c2ccc(/C=N/Nc3nc(NCc4ccccc4)nc(N4CCOCC4)n3)o2)cc1	dFosB act 21
COc1ccc(/C=N/Nc2cc(C)nc3ccc(Br)cc23)cc1	dFosB act 62
Cc1ccc(C)n1-c1ccc(N2CCOCC2)cc1	none (no result: NALP1 inh, PolyA inh)
CN(C)c1ccc(N=Cc2cccn2C)cc1	ZTA DNA inh active, EBNA-1 inh active
Cc1ccc(C)n1-c1ccc(N(C)C)cc1	ZTA DNA inh 180.5, EBNA-1 inh 108.7
COP(=O)(OC)C(Nc1ccc(C)cc1)c1ccc(Br)cc1 (centres undefined)	none (no result: NALP1 inh, PolyA inh, ZTA DNA inh, EBNA-1 inh, NALP3 yeast inh)
Cc1ccccc1Nc1nc(NCc2ccco2)c2ccccc2n1	dFosB act 36
O=C(NCc1ccc(Cl)cc1)C1CCCO1 (centres undefined)	none
Cc1ccc2nc(-c3ccncc3)cc(-c3ccccc3)c2c1	NALP1 inh 34
CCN(CC)c1ccc(N=Cc2cc(Br)ccc2O)cc1	ZTA DNA inh 184, EBNA-1 inh 126
CC(=O)Nc1ccc(NC(=O)c2ccccc2C)cc1	none
O=C(O)CCN1C(=O)/C(=C/c2ccc(-c3nc4ccccc4s3)o2)SC1=S	none
O=C(NC(C1CC1)C1CC1)C1CCC(=O)N(CCCN2CCCC2=O)C1 (centres undefined)	none
COc1cccc2sc(Nc3nc4ccc(NC(C)=O)cc4s3)nc12	dFosB act 34.7 (no result: NALP3 yeast inh)
Cc1ccc([C@@H]2[C@@H]3C(=O)N(C)C(=O)[C@@H]3[C@]3(C)C(=O)N(Cc4ccc(-c5ccccc5)cc4)CC(=O)N23)o1	none
COc1cccc(/C=C2\NC(=O)NC2=O)c1O	none
Cc1ccccc1C(=O)Nc1ccccc1	NALP1 inh 31.4
O=C(Cc1c(F)cccc1Cl)N1CCN(S(=O)(=O)c2cccc(F)c2)CC1	none (no result: NALP1 inh)
Cc1ccc(S(=O)(=O)N2CCN(S(=O)(=O)c3ccccc3Br)C2=O)cc1	none (no result: NALP1 inh, PolyA inh, ZTA DNA inh, EBNA-1 inh, NALP3 yeast inh)
C/C(=N\NC(=O)c1ccco1)c1ccc(NC(=O)C(F)(F)F)cc1	none (no result: ZTA DNA inh, EBNA-1 inh)
CC(=O)c1ccc(-c2ccc(C(=O)N(C)Cc3nc4ccccc4c(=O)[nH]3)o2)cc1	none (no result: NALP1 inh, PolyA inh, EBNA-1 inh)
Cc1c(CC(=O)O)c(=O)oc2c(C)c(OCc3nn[nH]n3)ccc12	NALP1 inh 37, PolyA inh inconclusive
Cc1ccc([N+](=O)[O-])cc1Nc1nc(N2CCCC2)nc(N2CCCC2)n1	none
O=C1c2cccc3cccc(c23)C(=O)N1CC1CCN(CC(O)COc2ccc3ccccc3c2)CC1 (centres undefined)	none (no result: NALP1 inh)
CC(=O)NC1=C(N(C)C2CCS(=O)(=O)C2)C(=O)c2ccccc2C1=O (centres undefined)	none
O=C(O)CC(C(=O)O)N1C(=O)/C(=C/C=C/c2ccco2)SC1=S (centres undefined)	ZTA DNA inh 92, EBNA-1 inh 36 (no result: NALP1 inh)
O=C(CCCn1c(=O)c2cccn2c2cccnc21)NCc1cccc(Br)c1	none
O=c1c2ccccc2nc2n1C(CSc1ccc(Br)cc1)CN2 (centres undefined)	NALP1 inh 31
COc1ccc(-n2nc3c(c2NC(=O)C(C)Oc2ccccc2)CS(=O)C3)cc1 (centres undefined)	none
O=C1c2cnc3nc(SCc4ccccc4)nn3c2CC2c3ccccc3CCN12 (centres undefined)	PolyA inh 114
NC(=O)CN1C(=O)NC2(CCCc3sccc32)C1=O (centres undefined)	none
CCCN1CCc2c(sc(NC(=O)c3ccc(S(=O)(=O)N(C)c4ccccc4)cc3)c2C(N)=O)C1	dFosB act 42
COc1ccc(C2CC(C)(c3ccc(OC)cc3)Nc3ccccc3N2)cc1 (centres undefined)	none
CCOc1ccc(N2C(=O)CC(Sc3n[nH]c(-c4ccccc4)n3)C2=O)cc1 (centres undefined)	NALP1 inh 36.9

Source: PubChem BioAssay
